Measurements: PubChem BioAssay (NCI)
The panel holds about 83,000 compounds, 20% with a hit somewhere; the sample as a whole holds those more often.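 96-well plates, one dose, 48 hours. Percent growth reported; active if below 10.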 The source made the active and inactive calls.

Legend:
Experiment in all cases: NCI-60 one-dose screen, 48 h (100 = growth as untreated, 0 = no growth, -100 = all killed)
Details in all cases: 10 µM unless noted
[1] = tested on: SR leukemia
[2] = tested on: RPMI-8226 leukemia
[3] = tested on: OVCAR-8 ovarian
[4] = tested on: OVCAR-5 ovarian
[5] = tested on: OVCAR-4 ovarian
[6] = tested on: SK-OV-3 ovarian
[7] = tested on: IGROV1 ovarian
[8] = tested on: OVCAR-3 ovarian
[9] = tested on: HS 578T breast
[10] = tested on: NCI/ADR-RES ovarian

Measured: growth

Brc1ccc(Nc2nc(Nc3cnc4ccccc4c3)c3[nH]cnc3n2)cc1
inactive: [1] 63.9% | [2] 64.2% | [3] 83.9% | [4] 101% | [5] 73.7% | [6] 68.2% | [7] 74.7% | [8] 60.2% | [9] 60.9% | [10] 92.4%

O=C1/C(=C/c2ccc(Cl)cc2)CN(C(=O)C(Cl)Cl)C/C1=C\c1ccc(Cl)cc1
active: [1] -8.06% | [2] -28.6% | [3] -3.39% | [4] -61.8% | [5] 1.03% | [6] -7.85% | [7] -76.3% | [8] -97.9% | [9] -8.2% | [10] -2.96%

CCOC(=O)C/C(=N\Nc1cc(=O)[nH]c2ccc(OC)cc12)C(=O)OCC
inactive: [1] 67% | [2] 68.5% | [3] 103% | [4] 96.6% | [5] 101% | [6] 121% | [7] 92.4% | [8] 109% | [9] 91.8% | [10] 103%

COC1/C=C/OC2(C)Oc3c(C)c(O)c4c(O)c(c(/C=N/N(c5ccccc5)c5ccccc5)c(O)c4c3C2=O)NC(=O)C(C)=C/C=C/C(C)C(O)C(C)C(O)C(C)C(OC(C)=O)C1C (stereo not given)
inactive: [1] 30.9% | [2] 22.6% | [3] 63.3% | [4] 124% | [5] 69.5% | [6] 84.8% | [7] 100% | [8] 59.1% | [9] 62.2% | [10] 91.9%

O=c1oc2c(cc1-c1ccccc1)c(=O)[nH]c1ccccc12
inactive: [1] 108% | [2] 101% | [3] 95.7% | [4] 103% | [5] 99.6% | [6] 105% | [7] 103% | [8] 112% | [9] 98.1% | [10] 102%

O=C(NCCN1CCOCC1)OCc1ccc2c(Cl)cc(Cl)c(O)c2n1
active: [10] 5.25%
inactive: [1] 68.4% | [2] 56.2% | [3] 49.2% | [4] 106% | [5] 49.4% | [6] 91.8% | [7] 57.8% | [8] 62.1% | [9] 83.1%

N#Cc1c(-c2cccc(Cl)c2)cc(-c2cccnc2)[nH]c1=O
inactive: [1] 21.9% | [2] 88.8% | [3] 98.1% | [4] 98.4% | [5] 102% | [6] 90.7% | [7] 72.4% | [8] 47.2% | [9] 62.7% | [10] 80.3%

O=C(NCCCCO)c1cncnc1Nc1ccc2c(ccn2Cc2cccc(F)c2)c1
inactive: [1] 93.4% | [2] 95.3% | [3] 101% | [4] 86.3% | [5] 100% | [6] 89.8% | [7] 88.1% | [8] 98.5% | [9] 94.1% | [10] 91.3%

O=C(NCCCCCCNC(=O)OCc1ccc2c(Cl)cc(Cl)c(O)c2n1)OCc1ccc2c(Cl)cc(Cl)c(O)c2n1
active: [1] 4.84% | [2] -17.4% | [3] -32.6% | [4] -89.6% | [5] -56.9% | [7] -88.3% | [8] -73.6% | [9] -15.1% | [10] -12.5%
inactive: [6] 42.9%

COc1ccc(C(=O)Nc2ncc(Cc3ccc(Cl)cc3)s2)cc1
inactive: [2] 18.2% | [3] 25.7% | [4] 30.2% | [5] 49.1% | [6] 40% | [7] 14.4% | [9] 18.2%
active: [1] 5.82% | [8] -16.2% | [10] 9.45%

COC12C=C/C(=C(/C(=O)OCCSc3ccnn3C)C(=O)CCCCCCCCC3(OC)C=C/C(=C(/C(=O)OCCSc4ccnn4C)C(=O)CCCCCCCC1)O3)O2
active: [1] -7.77% | [2] -8.92% | [7] -3.71% | [8] 5.79%
inactive: [3] 17.3% | [4] 37% | [5] 20.4% | [6] 75.1% | [9] 39.4% | [10] 25.2%

COc1ccc(Oc2ccc(/C=C/C(=O)c3ccc(OC)c(OC)c3)cc2)cc1
inactive: [1] 50.9% | [2] 54.7% | [3] 73.8% | [4] 112% | [5] 62.8% | [6] 97.3% | [7] 85.5% | [8] 86.7% | [9] 88.2% | [10] 83.4%

COc1ccc2c(O)c(/C=C3\N=Nc4ncccc43)oc2c1C[C@@H]1CCNC[C@H]1F
active: [1] -22.1% | [2] -4.16% | [3] -20.5% | [5] -37.8% | [7] -2.07% | [8] -17.9% | [9] -1.31% | [10] 1.39%
inactive: [4] 17% | [6] 15%

Cc1ccc(NC(=O)c2cc3ccccc3cc2O)c(C)c1
inactive: [1] 76.8% | [2] 29.4% | [3] 109% | [4] 96.9% | [5] 74.4% | [6] 99.4% | [7] 80.4% | [8] 66.4% | [9] 98.9% | [10] 82.8%

NS(=O)(=O)c1ccc(C(=O)NN2C(=O)c3ccccc3C2=O)cc1
inactive: [1] 105% | [2] 109% | [3] 107% | [4] 110% | [5] 113% | [6] 117% | [7] 113% | [8] 108% | [9] 102% | [10] 112%

O=C1CCCC1[n+]1ccccc1 (stereo not given)
inactive: [1] 127% | [2] 103% | [3] 85.8% | [4] 70.5% | [5] 98% | [6] 80.1% | [7] 101% | [8] 97.8% | [9] 114% | [10] 103%

Cc1ccc2cnc(N)c(C#Cc3cc(C(=O)Nc4ccc(CN5CCN(C)CC5)c(C(F)(F)F)c4)cnc3C)c2c1
active: [1] -36.1% | [2] -40.6% | [4] -59.1% | [9] -12.4%
inactive: [3] 48.4% | [5] 37.6% | [6] 50.5% | [7] 11% | [8] 32.4% | [10] 22.8%

Oc1c(CN2CCC(N3CCOCC3)CC2)cc(Cc2cc(CN3CCC(N4CCOCC4)CC3)c(O)c3ncccc23)c2cccnc12
active: [6] 0.924%
inactive: [1] 20% | [2] 34.8% | [3] 19.6% | [4] 47.3% | [5] 15.4% | [7] 25% | [8] 19.6% | [9] 58.9% | [10] 40.7%

C[C@H]1[C@H](C)CC[C@]2(C(=O)NCCNCCN)CC[C@]3(C)C(=CC[C@@H]4[C@@]5(C)CCC(=O)C(C)(C)[C@@H]5CC[C@]43C)[C@H]12
active: [1] -38.7% | [2] -16.3% | [8] 9.12%
inactive: [3] 33.6% | [4] 94.1% | [5] 77.4% | [6] 87.4% | [7] 52.7% | [9] 72.5% | [10] 88.2%

CCCOC(=O)Nc1nc2ccc(SCC)cc2s1
inactive: [1] 25.9% | [2] 85.1% | [3] 94.7% | [4] 102% | [5] 94.2% | [6] 95.8% | [7] 89.5% | [8] 76.9% | [9] 93.4% | [10] 50.5%

CC(C)(C)OC(=O)CN1CCc2c(sc3ncnc(N4CCN(c5ccc(F)cc5)CC4)c23)C1
inactive: [1] 79.8% | [2] 57.7% | [3] 73.2% | [4] 82.8% | [5] 85.5% | [6] 102% | [7] 89.8% | [8] 90.5% | [9] 70.4% | [10] 79.7%

COc1cccc(CNc2c3ccccc3nc3ccccc23)c1OC
inactive: [1] 17.5% | [2] 17% | [3] 39.2% | [4] 43% | [5] 36.6% | [6] 66% | [7] 23.2% | [8] 65.1% | [9] 64.3% | [10] 33.2%

CCOC(=O)CC[C@H](NC(=O)c1ccc(N(C)Cc2cnc3nc(N)nc(N)c3n2)c2ccccc12)C(=O)OCC
inactive: [1] 31.8% | [2] 23% | [3] 23.9% | [4] 55.6% | [5] 91.1% | [6] 50.7% | [7] 24.5% | [8] 45.4% | [9] 58% | [10] 39.3%

Clc1ccc(Nc2nnc(CNc3ccccc3)c3ccccc23)cc1
active: [1] -9.19% | [2] 3.35% | [8] -1.64%
inactive: [3] 18.3% | [4] 41.4% | [5] 19.3% | [6] 22% | [7] 19.1% | [9] 26.6% | [10] 18.8%
